ATXN2 expr inh = ATXN2 expression inhibition. HEK-293 ATXN2-luciferase reporter, luminescence, 24 h. Potency, µM (titrated, usually from 57 µM), for the others: at the top dose activity change, negative = inhibition, hits mostly inhibitors. 360,000 compounds, 0.72% hits. AID 1745845; note: % is set by controls: 0 for no effect and ±100 for the full control effect; nearly all actives have a fitted effect of over 55% in size
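ATXN2-luciferase reporter cells (luciferase flanked by upstream and downstream ATXN2 gene portions) were treated 24 h at 37 °C with compounds at up to 57 uM. SteadyGlo luminescence gave expression; GF-AFC fluorescence gave viability.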
HT1080 IDH1KD tx = HT-1080 IDH1 knockdown cell toxicity (counter line). 360,000 compounds, 2% hits. HT-1080 IDH1 knockdown viability, ATP luminescence, 48 h. Potency, µM (top dose mostly 46.1 µM), for inactives: top-dose activity, negative = toxicity, usual class: cytotoxic. AID 686971;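 note: 0% = DMSO wells and -100% = cell-free medium wells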
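IDH1KD HT-1080 cells, 750/well, RPMI + 5% FBS; compound pinned after 2 h settling; 48 h, 37 °C; CellTiter-Glo luminescence; % activity normalised to DMSO and no-cell wells; curves fitted, classed by r2 and efficacy.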
TGFb SMAD3 inh = TGF-b pathway inhibition; Potency, µM (doses to about 46.1 µM), without a hit: at the highest dose activity, negative = inhibition, usual class: inhibitors; 410,000 compounds, 1.2% hits; AID 588855; HepG2 CAGA-GFP TGF-b/SMAD3 reporter, GFP fluorescence, 18 h; TGF-beta stimulated, 500 pg/mL final; note: % is set by controls: 0 for no effect and ±100 for the full control effect; nearly all actives have a fitted effect of over 65% in size
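Cell-based qHTS in HEPG2 carrying a CAGA-GFP Smad reporter; compounds added before 500 pg/mL final TGF-beta, 18 h incubation at 37 degrees C, GFP fluorescence quantified per cell by imaging cytometry.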
HT1080-NT tox = kills 2HG-producing HT-1080-NT fibrosarcoma cells | AID 686970 | Potency, µM (doses to about 46.1 µM), for inactives: at the highest dose activity, negative = less viability, usual class: cytotoxic | HT-1080-NT fibrosarcoma viability, CellTiter-Glo ATP luminescence, 48 h | 360,000 compounds, 1.6% hits;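 note: NT is the 2HG producing partner of a matched IDH1 knockdown line; 0% = DMSO-treated cells and -100% = media-only wells without cells; nearly all actives have a fitted effect of over 55% in size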
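Viability by CellTiter-Glo luminescence after 48 h compound exposure at 37C of HT-1080-NT cells (750/well, RPMI, 5% FBS). % activity scaled between DMSO wells and medium-only wells, then curve-fitted and categorized by curve class.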
S2 tox = viability counter-screen for ATXN expression inhibitors; Potency, µM (highest dose often 56.7 µM), actives largely listed as cytotoxic; S2 cells (HEK-293 line with an ATXN2-luciferase reporter) viability, CellTiter-Fluor protease fluorescence, 24 h; 400,000 compounds, 0.49% hits; note: nearly all actives have a fitted effect of over 40% in size
HepG2 tox = HepG2 cytotoxicity, counter-screen for TGF-b inhibitors; AID 588856; 410,000 compounds, 0.76% hits; Potency, µM (top dose mostly 46.1 µM), for the others: at the top dose activity change, negative = cytotoxicity, usual class: cytotoxic; HepG2 CAGA-GFP viability, ATP luminescence, 18 h
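HepG2 CAGA-GFP cells (1000/well, DMEM with 1% FBS) received compound, then TGF-beta at 500 pg/mL final, and were incubated 18 hours at 37 degrees C. Viability was read by CellTiter-Glo luminescence. Media-only wells were set as complete cell-killing and DMSO as no toxicity.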
The depositor's hits bear a star; i = inactive; u = inconclusive; x = no result given. Hits are enriched below; roughly 3.8% of the tested compounds scored in any of these assays. Calls come from the whole dose curve; as a rule, active = well fitted curve in the direction sought with a large enough effect; inconclusive = small, poorly fitted or top-dose-only effect, or another doubt; inactive = no such curve, though single readings can be large; an effect the other way counts as inactive or inconclusive. Potency is the fitted concentration of half-maximal effect.

SMILES	ATXN2 expr inh	HT1080 IDH1KD tx	TGFb SMAD3 inh	HT1080-NT tox	S2 tox	HepG2 tox
c1ccc(CNc2ncnc3c2cnn3-c2ccccc2)cc1	1%	u	15%	u	i	3%
CCC(C)Sc1cc(-c2nc3ccc(C)cn3c2NCc2ccccc2)ccc1OC (stereo not given)	18µM*	u	13µM*	u	10µM*	-40%
Cc1nn(Cc2ccc(Cl)cc2Cl)c(C)c1NC(=O)NC12CC3CC(CC(C3)C1)C2	-29%	18µM*	0%	-14%	i	15%
CN1CCN(CCCNC(=O)c2cc3c(-c4ccc(Cl)cc4)nn(C)c3s2)CC1	4%	-24%	-6%	u	i	-33%
Oc1ccccc1Nc1nc(NCC2CCCO2)c2ccccc2n1 (stereo not given)	u	-9%	-8%	-5%	u	-22%
CN(C)c1ccc(/C=C/c2ccnc3cc(Cl)ccc23)cc1	x	x	35%	x	x	-9%
CC(C)(C)CC(C)(C)N=C1Nc2ccccc2NC12C[C@H]1CCC(=O)N3CC[C@@H](C2)[C@@H]13 (stereo not given in full)	-2%	5%	u	4%	u	-46%
COc1cccc(S(=O)(=O)N2CCN(c3nc(-c4cccs4)nc4ccccc34)CC2)c1	x	0%	x	11%	x	x
O=C(Nc1nnc(-c2ccccc2)o1)c1ccc(Cl)cc1	20µM*	u	u	u	x	-17%
C[C@@H](O[C@H]1OCCN(Cc2n[nH]c(=O)[nH]2)[C@@H]1c1ccc(F)cc1)c1cc(C(F)(F)F)cc(C(F)(F)F)c1	u	x	x	x	32µM*	x
CC(=O)Nc1ccc(-c2ccnc3c2CC(C(=O)NCC2CC2)O3)cc1 (stereo not given)	10%	16µM*	6%	u	i	5%
COc1ccccc1CN(C)C(=O)c1cc(-c2cc(OC)c(OC)c(OC)c2)nc2ccccc12	-32%	18µM*	-31%	15µM*	u	-8%
O=C(CNC(=O)c1cccnc1)c1ccc(F)cc1	x	x	28%	x	x	1%
Oc1ccc(/C=N/N2CCN(C3c4ccccc4-c4ccccc43)CC2)cc1	9%	-8%	13µM*	-10%	i	18µM*
Cc1ccc(C(=O)C[n+]2cc(-c3ccc(C)cc3)n3c2CCCCC3)cc1	u	18µM*	u	13µM*	u	-11%
CN1/C(=C\C=O)C(C)(C)c2ccccc21	-27%	-10%	-4%	3%	i	-10%
Cc1ccc(/C=C/C(=O)c2ccc([N+](=O)[O-])o2)cc1	u	3.7µM*	7.9µM*	12µM*	8.9µM*	-19%
COc1ccc(/C=N\NC(=O)c2ccc(F)cc2)cc1COc1ccccc1C(N)=O	-19%	-1%	u	-5%	i	-20%
O=C(O)c1ccc(N=N/C(=N\Nc2ccc(C(=O)O)cc2)c2ccccc2)cc1	1%	u	1%	-9%	13µM*	3%
O=C(Nc1cccc(F)c1)c1cc(S(=O)(=O)NCCC2=CCCCC2)ccc1F	-36%	u	u	u	u	14µM*
Fc1cccc(Cc2c(-c3ccco3)nc3ccc(Cl)cn23)c1	-2%	u	u	u	x	-51%
NC(=S)Nc1nc2ccccc2s1	x	15µM*	u	-1%	i	8%
Cc1cc(-c2ccc(C)c(S(=O)(=O)Nc3ccccc3C(F)(F)F)c2)on1	x	x	-9%	x	x	-13%
CCOc1ccc(C(=O)N/N=C/c2cccc3cccnc23)cc1	u	u	u	u	i	-27%
COc1ccc(O)c(-c2c(-c3ccc(Cl)cc3)n[nH]c2C)c1	-1%	-27%	u	0%	i	-24%
SMILES	ATXN2 expr inh	HT1080 IDH1KD tx	TGFb SMAD3 inh	HT1080-NT tox	S2 tox	HepG2 tox
Cc1ccccc1NC(=O)CSc1nc(-c2ccccc2)cn1-c1ccccc1F	u	x	11µM*	x	u	-1%
Cc1ccc2nccc(/C=C/c3ccc(N(C)C)cc3)c2c1	x	x	1%	x	x	-24%
O=[N+]([O-])c1ccc(C=CC=Cc2ccccc2)cc1	x	15%	-17%	11%	i	-43%
CN(C(=O)c1cc2c(=O)oc3ccccc3c2s1)c1ccc(F)cc1	3%	x	-11%	x	i	-2%
COc1ccc(C(=O)NCC(=O)OCC(=O)c2ccc3ccccc3c2)cc1	x	x	1%	x	x	-9%
O=S1(=O)CCOC[C@H](CC2CCCCC2)N1Cc1ccccc1	0%	4%	u	17%	i	-2%
COc1ccc(N/C=C/C(=O)c2cc(OC)c(OC)c(OC)c2)cc1	17%	1.3µM*	u	1.2µM*	i	-6%
COc1cc2cc(C(=O)NC(C)c3cccc4ccccc34)c(N)nc2cc1OC (stereo not given)	u	18µM*	x	26µM*	i	x
CC(=O)c1ccc(C(=O)Nc2nnc(-c3ccc(Cl)cc3)o2)cc1	u	u	3%	u	i	-4%
COc1ccccc1N(CC(O)COc1c(C)cc(C)cc1C)S(=O)(=O)c1ccccc1 (stereo not given)	-17%	-5%	13µM*	4%	u	11%
O=C(N/N=C/c1ccsc1)c1cc(-c2ccncc2)nc2ccccc12	-18%	u	u	4.6µM*	u	9%
O=C(O)CN=C(NS(=O)(=O)c1ccc(Cl)cc1)c1ccccc1	-6%	-3%	5%	-4%	i	-2%
O=C(/C=C/c1ccccc1[N+](=O)[O-])c1ccccc1Br	u	21µM*	u	u	u	0%

Assay outcomes: PubChem, National Center for Advancing Translational Sciences (NCATS)
